Measured values published in PubChem BioAssay (Tox21).
Active and inactive are the calls of the source. The call rests on the fitted dose curve; in most records, active means well fitted activation curve with a large enough effect in the repeat runs; inconclusive means weak or mixed curves; inactive means flat fitted curve, though single readings scatter. Where a SMILES comes first, the peptide text is derived from it. [ ]: non-standard residue; d: D form. pGlu = O=C1CC[C@@H](C(=O)O)N1

assay: A CellTox Green Cytotoxicity Assay to monitor cytotoxicity in HEK293 cells - 0 hour (AID 1224869); settings: CellTox Green fluorescence; series mostly up to 76.8 µM; cytotoxicity: at the top concentration; further: nearly all actives have a fitted effect of over 50% in size
Source text: National Center for Advancing Translational Sciences [NCATS]
NIH Chemical Genomics Center [NCGC]
U.S. Environmental Protection Agency [EPA]
National Institutes of Environmental Health Sciences [NIEHS]
National Toxicology Program [NTP]
Cell-based models are critical for drug discovery. Determining the natural cytotoxic effects resulting from test compounds is an essential research activity. A CellTox Green Cytotoxicity Assay to monitor cytotoxicity in real time of continues cell culture during 40 hours of the compound treatment was used to screen Tox21 10K library compounds in Hek293 cells. CellTox Green Cytotoxicity Assay is a nonlytic, homogeneous, biofluorescent method to measure cytotoxicity in cell culture after experimental manipulation. The assay system uses a proprietary asymmetric cyanine dye that is excluded from viable cells but preferentially stains the dead cell's DNA. […] Viable cells produce no appreciable increases in fluorescence. Therefore, the fluorescence signal produced by the binding interaction with dead cell DNA is proportional to cytotoxicity.
The mixture of Hek293 cell suspension and reagents were dispensed at 600cells/6 ul/well in 1536-well tissue culture treated black solid bottom plates using a Multidrop dispenser. After the assay plates were incubated at a 37 C/5% CO2 incubator for 5 hours, 23 nL of compounds dissolved in DMSO, positive and negative controls was transferred to the assay plate by a pintool work station. The plates were incubated at 37 C for 40 hours. The fluorescence intensity were measured at 0h, 8h, 16h, 24h, 32h and 40h time points using ViewLux plate reader during compound treatment.
On the % scale 0 is the no-effect control and ±100 the full control effect.

| SMILES | cytotoxicity |
| --- | --- |
| Cc1cc(C)c(N=Nc2c(O)c(S(=O)(=O)O)cc3cc(S(=O)(=O)O)ccc23)cc1C | 0.859% [at 6.97 µM] (inactive) |
| Cc1ccc(-c2ccccc2C#N)cc1 | -0.492% [at 35.3 µM] (inactive) |
| COc1cccc(OC)c1C(=O)N[C@@H]1C(=O)N2[C@@H]1SC(C)(C)[C@@H]2C(=O)O | -13% [at 35.3 µM] (inactive) |
| CC(CO)(CO)[N+](=O)[O-] | 4.39% (inactive) |
| C1CCC2=NCCCN2CC1 | -7.61% (inactive) |
| CC(C)(N)C#N | -0.559% (inactive) |
| CCOC(=O)C(=O)CCCCCCl | 2.6% [at 35.3 µM] (inactive) |
| CCCCOCCOC(=O)CCCCCCCCC(=O)OCCOCCCC | -1.4% (inactive) |
| CC[N+](CC)(CC)CCOc1cccc(OCC[N+](CC)(CC)CC)c1OCC[N+](CC)(CC)CC | 1.14% [at 35.3 µM] (inactive) |
| Nc1ccn([C@@H]2O[C@H](CO)[C@@H](O)[C@@H]2O)c(=O)n1 | 1.1% (inactive) |
| C=CN1CCCCCC1=O | 4.45% (inactive) |
| CCCCOC(=O)CCC(C)=O | -9.22% (inactive) |
| CCOC(=O)COC(=O)c1ccccc1C(=O)OCC | -8.37% (inactive) |
| Cc1ccc(C(=O)c2ccccc2)cc1 | -0.22% (inactive) |
| CCCCCC(=O)OCCc1ccccc1 | 1.57% (inactive) |
| O=C(O)CNC(=O)c1ccccc1 | 0.799% [at 35.3 µM] (inactive) |
| CC1=NN(c2cc(S(=O)(=O)O)ccc2Cl)C(=O)C1N=Nc1ccccc1 (stereo not given) | 0.318% (inactive) |
| CC1(C)[C@@H]2CC[C@@]1(C)[C@H](O)C2 | 0.719% (inactive) |
| CC/C=C\CCOC(C)OCC (stereo not given) | -2.12% [at 35.3 µM] (inactive) |
| CCNC(=O)[C@@H]1CCCN1C(=O)[C@H](CCCN=C(N)N)NC(=O)[C@H](CC(C)C)NC(=O)CNC(=O)[C@H](Cc1ccc(O)cc1)NC(=O)[C@H](CO)NC(=O)[C@H](Cc1c[nH]c2ccccc12)NC(=O)[C@H](Cc1cnc[nH]1)NC(=O)[C@@H]1CCC(=O)N1 ([pGlu]HWSYGLRP-NHEt) | -0.455% [at 35.3 µM] (inactive) |

| SMILES | cytotoxicity |
| --- | --- |
| CC(=O)N1C[C@H](O)C[C@H]1C(=O)O | -9.83% [at 35.3 µM] (inactive) |
| CCC(C(=O)NC(=O)NC(C)=O)c1ccccc1 (stereo not given) | 1.48% [at 35.3 µM] (inactive) |
| O=S(=O)(O)c1cccc(S(=O)(=O)O)c1 | 0.215% (inactive) |
| C[N+](C)(CCOc1ccccc1)Cc1cccs1 | -0.82% [at 35.3 µM] (inactive) |
| CC(=O)NC(=O)c1ccccc1O | -2.78% [at 35.3 µM] (inactive) |
| CCOC(=O)COc1cc(-n2ncc(C(F)(F)F)c(C)c2=O)c(F)cc1Cl | 0.792% (inactive) |
| Clc1cc(Cl)cc(Cl)c1 | -1.65% (inactive) |
| CCCC(C)C(=O)OCC (stereo not given) | 1.32% (inactive) |
| Cc1cccc(C)c1NC(=O)CC12CCCN1CCC2 | 3.4% [at 35.3 µM] (inactive) |
| CCCn1cc[n+](C)c1C | -1.77% (inactive) |
| CCCCCCCCN1CCCC1=O | 1.27% (inactive) |
| CC(C)CC(C)(N)C#N (stereo not given) | 2.84% (inactive) |
| CCOC(=O)c1ccccc1 | 1.51% (inactive) |
| Cc1coc2ccccc2c1=O | -7.68% [at 35.3 µM] (inactive) |
| CCCO[Si](OCCC)(OCCC)OCCC | -1.45% (inactive) |
| CN1[C@@H]2CC[C@H]1CC(OC(=O)C(O)c1ccccc1)C2 (stereo not given in full) | 3.85% [at 35.3 µM] (inactive) |
| CC1=C(C/C=C(\C)CCC[C@H](C)CCC[C@H](C)CCCC(C)C)C(=O)c2ccccc2C1=O | -1.21% [at 35.3 µM] (inactive) |
| C[C@@H]1CCC[C@H](C)N1 | -5.71% [at 35.3 µM] (inactive) |
| CN(C)[C@@H]1C(=O)C(C(=O)NCN2CCCC2)=C(O)[C@@]2(O)C(=O)C3=C(O)c4c(O)cccc4[C@@](C)(O)C3C[C@@H]12 (stereo not given in full) | 2.05% [at 35.3 µM] (inactive) |
| NC(CCC(=O)O)C(=O)O (stereo not given) | 1.01% (inactive) |
